From PubChem BioAssay
For part of these data: Measured potencies and affinities stand elsewhere. Activity calls are given as the source filed them.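 The calls were made as follows, unless noted: active = membrane potential signal rise above negative control mean plus 3 SD in both duplicates, also active in the earlier TRPC4 screen; inactive = the rest.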

Assays:
[1] = tested on: TRPC4 beta (transient receptor potential cation channel C4), mouse; experiment: TRPC4 cation channel opening, retest – cell-based, Fluo4 calcium, HEK293 TRPC4beta/mu-opioid, duplicates, 10 µM, confirmation (AID 2426;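 active = fluorescence ratio normalized to control raised more than 50% in primary screen plus both repeat runs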); conditions: Fluo4 calcium fluorescence, at 10 µM; stronger effect = higher value
[2] = tested on: transient receptor potential cation channel C4 beta (TRPC4), mouse; experiment: TRPC4 cation channel opening, second retest – cell-based, second round, Fluo4, HEK293 TRPC4beta/mu-opioid, 1 µM, confirmation (AID 2461;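 active = primary screen active and over 50% activation in each of two duplicate runs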); conditions: Fluo4 calcium fluorescence, at 1 µM; stronger effect = higher value
[3] = tested on: TRPC4 (transient receptor potential cation channel C4 beta), mouse; experiment: potentiation of DAMGO EC20 TRPC4 response – cell-based, second round, Fluo-4, HEK293 TRPC4beta/mu-opioid, 1 µM, confirmation (AID 2554;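 active = primary screen hit whose fluorescence ratio, in both repeats, exceeds the weak agonist control mean by 3 SD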); conditions: DAMGO EC20, Fluo-4 calcium flux, at 1 µM; stronger effect = higher value
[4] = tested on: TRPC4 beta (transient receptor potential cation channel C4), mouse; experiment: potentiation of DAMGO EC20 TRPC4 response – cell-based, Fluo-4, HEK293 TRPC4beta/mu-opioid, confirmation (AID 2555;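 active = primary screen hit whose calcium fluorescence ratio, in both repeats, exceeds the weak agonist control mean by 3 SD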); conditions: DAMGO EC20, Fluo-4 calcium flux, at 10 µM; stronger effect = higher value
[5] = biological target: Short transient receptor potential channel 4 (Mus musculus) (UniProt Q9QUQ5); experiment: blockers of DAMGO-evoked TRPC4 calcium flux – cell-based, Fluo4, HEK293 TRPC4beta/mu-opioid, confirmation (AID 2636;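 active = calcium signal cut by more than 3 SD below the full-agonist control yet still positive, in both repeats and the earlier primary screen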); conditions: at 10 µM; stronger effect = higher value
[6] = biological target: Short transient receptor potential channel 4 (Mus musculus) (UniProt Q9QUQ5); experiment: blockers of DAMGO-evoked TRPC4 calcium flux – cell-based, second round, Fluo4, HEK293 TRPC4beta/mu-opioid, 1 µM, confirmation (AID 2637;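 active = calcium signal ratio cut to more than 3 SD under the fully stimulated control mean yet still positive, in both repeats and the primary screen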;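 as to inhibition: percent of integrated ratio relative to wells lacking test compound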); conditions: at 1 µM; stronger effect = higher value
[7] = biological target: Short transient receptor potential channel 4 (Mus musculus) (UniProt Q9QUQ5); experiment: calcium entry via TRPC4 opening agents – cell-based, HEK293 TRPC4/mu-opioid, Fluo-4 calcium, dose response (AID 434937;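 active = primary screen activator hit with a dose response curve and TRPC4 channel activation at any tested dose; inactive = no activation, no dose response, or not a primary hit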)
[8] = biological target: Short transient receptor potential channel 4 (Mus musculus) (UniProt Q9QUQ5); experiment: potentiation of DAMGO-evoked TRPC4 calcium signal – cell-based, HEK293 TRPC4/mu-opioid, Fluo-4 calcium, EC20 DAMGO, dose response (AID 434941;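 active = earlier screen potentiator hit that boosts the TRPC4 ion channel at some dose, with a dose response; inactive = no potentiation, no dose response, or not a prior hit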;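 also: calcium entry triggered by an EC20 dose of DAMGO at the co-expressed mu-opioid receptor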)
[9] = biological target: Short transient receptor potential channel 6 (Mus musculus) (UniProt Q61143); experiment: TRPC6 blockade by TRPC4 inhibitor hits – cell-based, HEK293, membrane potential dye, duplicate, selectivity assay for TRPC4 inhibitor project, confirmation (AID 434948;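 active = active in primary screen and both duplicates, each dropping signal beyond three positive-control SD with fluorescence still positive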); conditions: HEK293 TRPC6, membrane potential dye fluorescence, at 10 µM, stimulated with maximal-effect acetylcholine; stronger effect = higher value
[10] = biological target: Short transient receptor potential channel 6 (Mus musculus) (UniProt Q61143); experiment: TRPC6 opening by TRPC4 activator hits – cell-based, HEK293, membrane potential dye, duplicate, selectivity assay for TRPC4 activator project, confirmation (AID 434950); conditions: HEK293 TRPC6, membrane potential fluorescence, at 10 µM; activation: stronger effect = higher value; outcome: activation
[11] = biological target: Short transient receptor potential channel 6 (Mus musculus) (UniProt Q61143); experiment: positive modulators of mouse TRPC6 channel – HEK293 cells, membrane potential dye, duplicate, selectivity assay for TRPC4 potentiator project, confirmation (AID 434952;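 active = compound raising the membrane signal above positive-control mean plus 3 SD in both repeats, and a primary screen hit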); conditions: HEK293 TRPC6, membrane potential dye fluorescence, at 10 µM, maximal acetylcholine added after compound; stronger effect = higher value
[12] = biological target: Short transient receptor potential channel 4 (Mus musculus) (UniProt Q9QUQ5); experiment: calcium flux activators in TRPC4/5HT1a cells, counter-screen for TRPC4 activator project, cell-based, second counter screen, HEK293 TRPC4/5HT1a, Fluo-4 (AID 434977;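 active = calcium signal rise above buffer-control mean plus 5 SD in both duplicates, and also a hit in the primary screen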); conditions: Fluo-4 calcium flux, at 10 µM; stronger effect = higher value
[13] = serotonin-gated TRPC4 signal block – cell-based, second counter screen, HEK293 TRPC4/5HT1a, Fluo-4, counter-screen for TRPC4 inhibitor project, confirmation (AID 434978;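 active = primary screen active whose calcium signal fell more than 3 SD beyond the full-serotonin control mean in both duplicate plates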;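 as to outcome: serotonin given first at submaximal then at maximal dose after compound preincubation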); conditions: Fluo-4 calcium flux, at 10 µM, serotonin added to trigger calcium flux; stronger effect = higher value
[14] = tested on: TRPC4 (mouse), co-expressed with 5HT1a in HEK293; experiment: enhancement of serotonin-evoked TRPC4 response – cell-based, second counter screen, HEK293 TRPC4/5HT1a, Fluo-4, counter-screen for TRPC4 potentiator project, confirmation (AID 434979;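 active = signal rise over 3 SD above mean of control wells given weak agonist, in both repeats and first screen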); conditions: Fluo-4 calcium flux, at 10 µM, serotonin added at its EC20 dose; stronger effect = higher value
[15] = nonspecific calcium rise without TRPC4 – cell-based, HEK293 mu-opioid receptor line, counter-screen for TRPC4 activator project, confirmation (AID 449723;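 active = hit in primary screen, with calcium signal over 5 SD above buffer well mean in both duplicates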;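 also: counter screen cells carry the mu-opioid receptor alone and lack TRPC4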); conditions: HEK293 mu-opioid cells, Fluo-4 calcium fluorescence, at 10 µM; stronger effect = higher value
[16] = nonspecific potentiation of DAMGO calcium response – cell-based, HEK293 mu-opioid receptor line, counter-screen for TRPC4 allosteric potentiator project, confirmation (AID 449724;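 active = calcium signal rise more than 3 SD above the low-dose agonist control mean, in both duplicate plates and the primary screen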); conditions: HEK293 mu-opioid receptor cells, Fluo-4 calcium flux, at 10 µM, compound added before EC20 DAMGO stimulus; stronger effect = higher value

Measured: inhibition

Chain of Short transient receptor potential channel 6 (Mus musculus) (Q61143 whole entry, looked up): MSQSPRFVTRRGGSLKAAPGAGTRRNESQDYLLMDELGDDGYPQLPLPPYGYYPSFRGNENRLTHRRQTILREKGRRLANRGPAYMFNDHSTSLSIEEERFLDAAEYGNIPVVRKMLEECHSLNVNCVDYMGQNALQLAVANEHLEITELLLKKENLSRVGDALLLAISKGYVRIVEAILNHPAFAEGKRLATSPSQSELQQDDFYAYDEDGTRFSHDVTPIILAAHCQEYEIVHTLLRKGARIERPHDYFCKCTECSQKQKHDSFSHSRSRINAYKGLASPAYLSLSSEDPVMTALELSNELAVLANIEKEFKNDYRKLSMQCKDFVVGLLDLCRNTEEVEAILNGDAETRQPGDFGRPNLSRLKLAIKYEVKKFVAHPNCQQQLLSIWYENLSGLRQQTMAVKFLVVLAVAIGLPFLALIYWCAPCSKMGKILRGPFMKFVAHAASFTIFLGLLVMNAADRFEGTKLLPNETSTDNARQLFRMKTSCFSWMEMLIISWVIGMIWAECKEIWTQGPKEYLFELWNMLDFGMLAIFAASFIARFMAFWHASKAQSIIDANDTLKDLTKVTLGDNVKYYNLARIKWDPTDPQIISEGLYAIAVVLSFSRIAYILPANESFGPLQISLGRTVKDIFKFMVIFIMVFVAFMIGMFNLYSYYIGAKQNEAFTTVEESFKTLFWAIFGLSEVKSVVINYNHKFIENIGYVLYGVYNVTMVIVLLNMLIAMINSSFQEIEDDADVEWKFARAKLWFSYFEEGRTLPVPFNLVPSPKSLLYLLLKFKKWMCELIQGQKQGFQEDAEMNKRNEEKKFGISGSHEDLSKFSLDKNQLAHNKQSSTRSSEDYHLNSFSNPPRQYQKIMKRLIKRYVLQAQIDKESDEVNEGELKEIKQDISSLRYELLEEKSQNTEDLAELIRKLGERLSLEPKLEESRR
Chain of Short transient receptor potential channel 4 (Mus musculus) (Q9QUQ5 whole entry, looked up): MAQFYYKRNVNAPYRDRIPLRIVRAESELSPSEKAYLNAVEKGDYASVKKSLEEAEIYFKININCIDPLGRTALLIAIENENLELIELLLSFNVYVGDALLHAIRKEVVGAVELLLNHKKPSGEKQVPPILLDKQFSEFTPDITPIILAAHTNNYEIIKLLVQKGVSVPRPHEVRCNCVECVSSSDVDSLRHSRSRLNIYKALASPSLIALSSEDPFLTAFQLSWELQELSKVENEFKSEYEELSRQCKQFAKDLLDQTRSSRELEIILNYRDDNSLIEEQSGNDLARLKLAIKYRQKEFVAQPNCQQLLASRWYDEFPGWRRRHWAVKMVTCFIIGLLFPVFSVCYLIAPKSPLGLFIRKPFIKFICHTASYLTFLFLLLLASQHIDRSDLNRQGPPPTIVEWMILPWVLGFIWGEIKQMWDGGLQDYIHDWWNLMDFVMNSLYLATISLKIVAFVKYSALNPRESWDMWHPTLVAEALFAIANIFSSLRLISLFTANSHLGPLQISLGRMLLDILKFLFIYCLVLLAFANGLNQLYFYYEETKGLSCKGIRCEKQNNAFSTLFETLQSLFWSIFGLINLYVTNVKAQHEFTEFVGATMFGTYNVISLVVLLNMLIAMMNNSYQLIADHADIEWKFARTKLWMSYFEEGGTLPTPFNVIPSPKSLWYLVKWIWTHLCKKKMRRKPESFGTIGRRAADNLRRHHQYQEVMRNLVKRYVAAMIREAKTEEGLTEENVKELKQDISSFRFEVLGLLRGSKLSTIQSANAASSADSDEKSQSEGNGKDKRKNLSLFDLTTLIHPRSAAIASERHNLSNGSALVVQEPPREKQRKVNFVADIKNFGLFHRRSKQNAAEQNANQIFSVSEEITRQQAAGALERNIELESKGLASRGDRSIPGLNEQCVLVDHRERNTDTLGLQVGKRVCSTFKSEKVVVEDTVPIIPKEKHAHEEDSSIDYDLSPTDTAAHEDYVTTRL

COc1ccc(CNC(=O)CN(C)Cc2ccccc2F)cc1OC
active: [5] 86% | [13] 34.9%
inactive: all other assays above

CCCc1cc(=O)[nH]c(SCC(=O)Nc2sc3c(c2C#N)CCCC3)n1
active: [5] 85%
inactive: all other assays above

Oc1ccc(-c2csc(-c3ccccc3)n2)cc1O
active: [5] 80%
inactive: all other assays above

CC(C)NCC(O)COCCOc1ccc(C(C)(C)C)cc1 (stereo not given)
active: [5] 97% | [6] 59% | [13] 28.6%
inactive: all other assays above

Cc1cccc(-n2nc(C)c3c(C(=O)O)cc(-c4cccs4)nc32)c1
active: [5] 89% | [13] 28.2%
inactive: all other assays above

O=C(CSc1nc2ccccc2c(=O)n1CCCO)N1CCc2ccccc21
active: [5] 94% | [6] 67% | [13] 13.1%
inactive: all other assays above

Cc1ccc(Nc2cc(C)nc3ccc(C)cc23)cc1
active: [9] 35% | [13] 25.7%
inactive: all other assays above

Cc1ccc(N(CC(=O)NC2CCCC2)C(=O)CNC(=O)c2cccs2)cc1F
active: [5] 70%
inactive: all other assays above

CN(C)C(CNC(=O)c1oc2ccccc2c1CSc1ncn[nH]1)c1ccco1 (stereo not given)
active: [5] 85% | [6] 48%
inactive: all other assays above

CCC1CCCCN1CCN1C(=O)C2C(C(=O)Nc3ccc(OC)cc3)C3C=CC2(O3)C1C(=O)NC1CCCCC1 (stereo not given)
active: [5] 96% | [6] 90%
inactive: all other assays above

C/C(N)=C(/C#N)C(=O)COC(=O)CC12CC3CC(CC(C3)C1)C2
active: [5] 83% | [13] 32.2%
inactive: all other assays above

COC(=O)CSc1nnc(-c2sc3cc(OC)ccc3c2Cl)n1C
active: [5] 95% | [6] 59%
inactive: all other assays above

CCOC(=O)CSc1nc2ccccc2c(=O)n1CC1CCCC1
active: [5] 84% | [13] 18.3%
inactive: all other assays above

COc1cccc(O)c1CN1CCCC(C(=O)c2cccc(C(F)(F)F)c2)C1 (stereo not given)
active: [5] 70% | [13] 34.3%
inactive: all other assays above

Cc1ccc(C(CNS(=O)(=O)c2ccc([N+](=O)[O-])cc2)N2CCN(C)CC2)cc1 (stereo not given)
active: [5] 54% | [6] 63%
inactive: all other assays above
